Screening data as filed in PubChem.
This is a sample that favours compounds with a hit; in the whole collection about 8% have one here.
HT1080NT lethal = qHTS for induction of synthetic lethality in tumor cells producing 2HG: qHTS for the HT-1080-NT fibrosarcoma cell line; hit rate 1.6% among 360,000; HT-1080-NT fibrosarcoma viability, CellTiter-Glo ATP luminescence, 48 h; Potency, µM (top dose mostly 46.1 µM), hits mostly cytotoxic; AID 686970, 2013;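 also: NT is the 2HG producing partner of a matched IDH1 knockdown line; nearly all actives have a fitted effect of over 55% in size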
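Luminescent CellTiter-Glo readout after 48 hours of compound exposure at 37 degrees C defined viability of HT-1080-NT cells. Activity was normalized to DMSO wells and cell-free media wells; concentration-response curves were fitted and assigned curve classes.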
HT1080 IDH1KD tx = qHTS for induction of synthetic lethality in tumor cells producing 2HG: qHTS for the HT-1080-IDH1KD cell line. Potency, µM (top dose mostly 46.1 µM), actives largely listed as cytotoxic. AID 686971, 2013. hit rate 2% among 360,000. HT-1080 IDH1 knockdown viability, ATP luminescence, 48 h
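Assay cells: HT-1080 with IDH1 knockdown, 750 per well, RPMI/5% FBS. Exposure: 48 h at 37 °C following 2 h pre-incubation. Read: CellTiter-Glo luminescence; fitted concentration-response, curve class assigned.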
MCF10A rerep = A quantitative high throughput screen for small molecules that induce DNA re-replication in MCF 10a normal breast cells. MCF 10A DNA re-replication, Hoechst nuclear intensity, 48 h. Potency, µM (highest dose often 46.1 µM), hits mostly activators. hit rate 2.9% among 350,000; also: nearly all actives have a fitted effect of over 50% in size
SW480 rerep = A quantitative high throughput screen for small molecules that induce DNA re-replication in SW480 colon adenocarcinoma cells | hit rate 1.8% among 340,000 | SW480 DNA re-replication, Hoechst DNA content imaging, 48 h | Potency, µM (top dose mostly 46.1 µM), hits mostly activators; also: nearly all actives have a fitted effect of over 55% in size
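250 cells/well; 23 nL cpd via pin tool; 48 hr, 37 C, 5% CO2; Hoechst 40 min; imager read of total nuclear intensity, ex 405/em 500-530 nm.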
KB-3-1 cytotox = qHTS assay for MDR1-selective chemotherapeutics: Primary screen using the parental adenocarcinoma cell KB-3-1 | KB-3-1 viability, CellTiter-Glo ATP luminescence, 72 h | Potency, µM (doses to about 46.1 µM), usual class: cytotoxic | hit rate 1.4% among 400,000; also: nearly all actives have a fitted effect of over 60% in size
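72 h, 37 °C compound treatment of KB-3-1 parental cells; CellTiter-Glo added, 10 min, luminescence read. Data corrected against DMSO-only plates and normalized before curve fitting.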
KB-V1 cytotox = qHTS assay for MDR1-selective chemotherapeutics: Primary screen using the drug-selected MDR subline cells KB-V1. KB-V1 MDR cells viability, CellTiter-Glo, 72 h. Potency, µM (highest dose often 46.1 µM), actives largely listed as cytotoxic. hit rate 3.4% among 400,000. AID 1347076, 2019; also: nearly all actives have a fitted effect of over 60% in size
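KB-V1, DMEM (no phenol red) + 10% FBS; cpd pin-transferred, titration series; 72 h, 37 degrees C; CellTiter-Glo, luminescence. Data normalized, curve-fit.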
A number is an active result; n = inactive; u = inconclusive; x = no result shown; [ ] = remark or other dose. Calls follow the shape of the dose curve; as a rule, active = well fitted curve in the direction sought with a large enough effect; inconclusive = small, poorly fitted or top-dose-only effect, or another doubt; inactive = no such curve, though single readings can be large; an effect the other way counts as inactive or inconclusive.

SMILES	HT1080NT lethal	HT1080 IDH1KD tx	MCF10A rerep	SW480 rerep	KB-3-1 cytotox	KB-V1 cytotox
CC(=O)NC1CCCC1C#N (stereo not given)	x	x	x	x	u	n
C/C(=N\NC(=O)CN1CCCCC1)c1ccccc1O	n	u	n	6.5µM	n	n
Cc1oc(-c2ccc(C(=O)NCCc3ccc(Cl)cc3)cc2)nc1CSc1ccccc1	x	x	x	x	n	n
CCc1ccc(S(=O)(=O)c2cn(CC(=O)Nc3ccc(C)cc3)c3ccccc3c2=O)cc1	x	x	x	x	n	u
COc1nc(OC)nc(N2CCC(C(=O)NC3CC3)CC2)n1	n	n	n	n	n	n
CCCCCn1c2c(c(=N)c3ccccc31)CCC2	u	2.9µM	n	n	3.7µM	u
Cc1cccc(NC(=O)c2n[nH]c([N+](=O)[O-])c2Br)c1C	u	26µM	n	n	u	u
CC(=O)Oc1ccc2c3c(c(=O)oc2c1C)CCCC3	n	n	21µM	n	u	u
CCn1c2ccccc2c2cc(NC(=O)c3cccc(OC)c3)ccc21	12.6µM	u	u	7.94µM	u	u
CCOC(=O)C1=C(C)N(C)C(C)=C(C(=O)OCC)C1c1ccc(Cl)cc1	u	23µM	23µM	u	n	u
Cn1ccc2cc(-c3ccc4ncnc(NCc5cccs5)c4c3)ccc21	x	x	11.6µM	u	18.4µM	u
CCOc1ccc2c(c1)OC(c1ccc(OC)cc1)(C(F)(F)F)NC2=O (stereo not given)	u	4.6µM	2.3µM	5.2µM	5.2µM	5.2µM
CC1(C)Cc2c(c(-c3ccco3)nc3sc4c(NCC5CCCO5)ncnc4c23)CO1 (stereo not given)	u	u	23µM	u	u	u
COc1ccccc1CNC(=O)CN1C(=O)N(C)C2(CCCCC2)C1=O	n	n	n	n	n	n
CN(C)c1ccc(C(CNS(=O)(=O)c2ccc3ccccc3c2)c2c[nH]c3ccccc23)cc1 (stereo not given)	n	n	u	n	n	15µM
COc1ccc(NC2=C(c3ccc(OC)cc3)C(=O)c3ccccc32)cc1	n	n	n	n	n	5.17µM
CCCCCCCn1c(=N)n(CC(O)c2ccco2)c2ccccc21 (stereo not given)	16.4µM	23.1µM	u	n	n	u
O=C(NC(c1ccc(F)cc1)c1ccc2ccccc2n1)C1CCN(Cc2ccc(Oc3ccccc3)cc2)CC1 (stereo not given)	n	u	x	x	u	n
O=C1c2ccccc2NC(c2cccc(F)c2)N1Cc1ccccc1 (stereo not given)	n	n	21µM	u	n	n
CCCCC[C@H](C)N1C[C@@H](COCc2ccccc2)Oc2cc(N3CC[C@H](N(C)C)C3)ccc2S1(=O)=O	u	n	x	x	n	u
CCOc1ccc(N2C(=O)C3ON(c4ccccc4)C(c4cccs4)C3C2=O)cc1 (stereo not given)	n	n	n	u	n	n
CCN(CC)S(=O)(=O)c1ccc(/C=C/C(=O)Nc2ccc(F)c(F)c2F)cc1	n	u	n	n	4.6µM	u
Cc1nn(CC(=O)N2CCC(C)CC2)c(=O)c2cc3sccc3n12	x	x	x	x	n	n
O=C(CCc1ccc(O)cc1)NN=Cc1ccc2c(c1)OCO2	u	5.8µM	x	x	u	n
CSc1cccc(NC(N)=S)c1	n	n	n	n	n	n
COc1ccc(C2CC(c3c(-c4ccccc4)c4cc(Cl)ccc4[nH]c3=O)=NN2C(=O)CCC(=O)O)cc1 (stereo not given)	n	u	n	n	n	n
